Measured values taken from PubChem BioAssay AID485317 (Broad Institute, 2010).
In all, about 290,000 compounds went through this assay and about 11,000 (3.8%) were called active. The sample as a whole holds a higher share of actives than the screen did. A number with no mark means an inactive call.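 How the source made its calls: active means mean replicate inhibition above about 79%, with every replicate also reaching it (limit read from the data); inconclusive means only one of the two criteria met; inactive means mean below limit and not every replicate reaching it.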

These molecules were tested against FAD-linked sulfhydryl oxidase ALR (Homo sapiens) (UniProt P55789) (assay: inhibitors of human ALR sulfhydryl oxidase, primary screen, biochemical, H2O2 detection, HRP-luminol luminescence, single point (AID 485317)). Conditions: purified ALR, DTT oxidation, stronger effect = higher value, concentration not given here.
Sequence of FAD-linked sulfhydryl oxidase ALR (Homo sapiens) (P55789 whole entry, looked up): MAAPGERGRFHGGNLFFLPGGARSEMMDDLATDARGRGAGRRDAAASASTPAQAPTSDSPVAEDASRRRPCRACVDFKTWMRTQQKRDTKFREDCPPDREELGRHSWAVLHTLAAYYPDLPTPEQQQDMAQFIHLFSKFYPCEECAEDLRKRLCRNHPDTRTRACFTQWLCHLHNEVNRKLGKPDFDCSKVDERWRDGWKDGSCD

SMILES	inhibition
O=C(CN1CCC(O)(c2ccccc2)CC1)Nc1ccc2c(c1)OCCO2	-15.8%
Cc1cccc(CS(=O)(=O)c2ncc(Cl)c(C(=O)Nc3ccc(F)cc3)n2)c1	98.4% (active)
CCCCN(C(=O)c1ccc2ccccc2c1)c1c(N)n(CCCC)c(=O)[nH]c1=O	-4.16%
COc1ccc(C)cc1NC(=O)CCCN1C(=O)NC(C)(C)C1=O	0.111%
CC(OC(=O)c1ccccc1NCCO)C(=O)Nc1ccnn1C(C)C (stereo not given)	-3.31%
CNS(=O)(=O)c1cccc(C(=O)OCCCC(=O)c2ccccc2)c1	1.28%
CC(NC(=O)COC(=O)Cn1cc(C(F)(F)F)ccc1=O)c1ccccc1 (stereo not given)	-3.5%
O=C(Nc1ccccn1)C1CCN(S(=O)(=O)c2ccc3c(c2)OCCO3)CC1	1.39%
Cc1ccc(-c2nn(-c3cccc(F)c3)cc2CNCCc2ccncc2)o1	-14.7%
Cc1cccc(CSc2nnc(C)c(=O)n2N)c1	-4.99%
CC(C)(C)OC(=O)C[C@H]1C/C=C\C[C@@H](CC(=O)N[C@H](CO)Cc2ccccc2)C(=O)NC[C@@H](c2ccccc2)OC1=O	-2.76%
CC(=O)Oc1cccc(N2C(=O)CC(Nc3ccc(N4CCOCC4)cc3)C2=O)c1 (stereo not given)	97.2% (active)
CC(C)Cn1c(N)c(C(=O)COC(=O)C2CCCN2C(=O)c2cccs2)c(=O)n(C)c1=O (stereo not given)	-23.1%
CN(C)c1ccc(NC(=O)CN2C3CCCC2CC(NC(=O)c2ccccc2)C3)cc1 (stereo not given)	99.7% (active)
Cc1ccc(CC(=O)N(C)CC(=O)N(CC(C)C)c2c(N)n(CC(C)C)c(=O)[nH]c2=O)cc1C	-5.01%
O=C1N[C@@H](Cc2ccccc2)C(=O)N2[C@@H]3N(S(=O)(=O)c4ccc(F)cc4)c4ccccc4[C@]3(Br)C[C@@H]12	-1.43%
Cc1cc(C)c(OCC(=O)N/N=C/c2ccco2)c(C)c1	-5.47%
COc1ccc(NC(=O)/C(C#N)=C\c2cc(OC)c(OCc3ccc(C(=O)O)cc3)cc2Br)cc1	98% (active)
CC(C)C1N=C2c3ccccc3N=C(SCC(=O)c3ccc(O)c(O)c3)N2C1=O (stereo not given)	99.7% (active)
Cc1cc(C)c(-c2c(O)c3ccccc3n(C)c2=O)c(C)c1	-13.7%
CC(NC(=O)COC(=O)c1ccc2ccccc2n1)c1ccccc1 (stereo not given)	-0.035%
O=C1OC[C@@H]2CCCN2C(=O)[C@H](CC(=O)N(CCO)Cc2ccccc2)C/C=C\CC[C@@H]1Cc1ccc(F)cc1	-10.6%
CN1CCN(S(=O)(=O)c2cccc(C(=O)Nc3sccc3C#N)c2)CC1	6.71%
CC(C(=O)N(C)CC(=O)Nc1ccccc1C(F)(F)F)N1C(=O)c2ccccc2C1=O (stereo not given)	-4.96%
O=C(Nc1cccc(S(=O)(=O)N2CCOCC2)c1)C12CC3CC(CC(C3)C1)C2	-1.07%
